Screens from PubChem BioAssay.
This is one part of a sample in which hits are shown more often than they occur.
Pf Dd2 inh: qHTS Primary assay for Inhibitors of Plasmodium falciparum Dd2 growth in vitro; P. falciparum Dd2 growth, SYBR Green, 72 h; Potency, µM (series often up to 28.9 µM), hits mostly inhibitors; actives 4.3% (n = 120,000); active = well fitted inhibition curve with a large enough effect; note: nearly all actives have a fitted effect of over 65% in size
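Readout: SYBR Green fluorescence, 485 nm excitation, 535 nm emission, after ~16 h lysis at 37C. Before that, Dd2-infected red cells (2.5% hematocrit) grew 72 h with compound, 29 uM top final concentration.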
Large screens that a line does not name were inactive.

OC1(c2csc(CN3CCOCC3)n2)CCN(Cc2ccc(C(F)(F)F)cc2)CC1	none
Cc1ccoc1C(=O)N1CCC(Oc2ccccc2F)(C(=O)O)CC1	none
CCOC(=O)c1cc(-c2ccccc2)n(CCC(=O)Nc2ccc(Cl)c(C(F)(F)F)c2)c1C	Pf Dd2 inh 2.8µM
CC(=O)c1sccc1-c1cc(NCc2ccccn2)nc2[nH]ccc12	none
O=C(CCCc1nc(-c2ccccc2)no1)Nc1cc(C(F)(F)F)cc(C(F)(F)F)c1	none
CCOC(=O)C1(Cc2ccc(F)cc2)CCCN(C(=O)c2ccco2)C1 (configuration not stated)	none
Cc1cc2c(c3oc(=O)c4ccccc4c13)CN(Cc1ccc(F)cc1)CO2	Pf Dd2 inh 0.79µM
CC(C)CNC(=O)CN1CCOc2c(O)cc(-c3cccc(Cl)c3)cc2C1	Pf Dd2 inh 10µM
CN(C)c1cccc(C(=O)N2CCC3(CC2)NC(=O)N(c2cccc(Cl)c2)N3)c1	none
Cc1nn(CC(=O)NCc2ccccc2Cl)c(=O)c2nn(-c3ccccc3)c(C)c12	none
CC(C)c1nnc(C2CN(C(=O)c3cccn3C)CC23CCOCC3)o1 (configuration not stated)	none
COc1ccccc1CNC(=O)c1cc2c(-c3ccc(Cl)cc3)nn(C)c2s1	none
COc1ccc(C2=NS(=O)(=O)N(C)C(C(=O)Nc3cc(C)ccc3O)=C2)cc1OC	none
Cc1cc(CN2CCC3(CC(c4cccc(C(F)(F)F)c4)=NO3)C2)no1 (configuration not stated)	none
COc1ccc(N2CC3CCC(C2)N3Cc2ccccc2)cc1	none
O=c1oc2c3c(ccc2c2ccccc12)OCN(Cc1cccc(Cl)c1)C3	Pf Dd2 inh 10µM
COCCN1Cc2ccc(Nc3cccnc3)nc2C(C)(C(=O)Nc2cccc(F)c2)C1 (configuration not stated)	Pf Dd2 inh 8.9µM
Cc1ccc(-n2c(C3CCN(C(=O)c4cc(Cl)ccc4F)CC3)n[nH]c2=O)cc1	none
COc1cc(OC)cc(C(=O)N2C[C@@H](F)C[C@H]2C(=O)N2CCCCC2)c1	none
CC(=O)N1CCC([C@@H]2CN(Cc3cccc(F)c3F)C[C@H]2CO)CC1	none
COc1ccc(-c2nn3c(=O)cc(CN4CCN(S(=O)(=O)c5ccc(C)cc5)CC4)nc3s2)cc1	Pf Dd2 inh 11µM
COc1ccccc1CC(=O)N1CCCN(CCc2ccccc2)c2ccccc21	Pf Dd2 inh 7.9µM
Cc1c(C(=O)Nc2ccccc2Br)oc2ccc(S(=O)(=O)N3CCOCC3)cc12	none
C=Cc1ccc(CSc2nc(-c3ccccc3C)nc3c2Cc2c(CO)cnc(C)c2O3)cc1	Pf Dd2 inh 5.6µM
Cc1nc2ccc(C(=O)N3CCC(Cn4cc(CO)nn4)CC3)cc2nc1C	none
CCCCCC(=O)N[C@H]1C[C@@H](Cc2cc(COC(=O)CCCCC)on2)C1(C)C	none
NCCn1cc(C(=O)N2CCC(Oc3ccncc3)CC2)nn1	none
COc1ccc(-n2c(/C=C/c3c(C)[nH]c4ccccc34)nc3ccccc3c2=O)cc1	none
CCc1nn(CC(=O)NCCCN2CCN(C)CC2)c(=O)c2cc3occc3n12	none
CCCCC(=O)OC1=C(C(=O)c2ccccc2)N(CC)S(=O)(=O)c2ccccc21	none
Cc1ccc(S(=O)(=O)c2nc(-c3cccc(C)c3)oc2N2CCN(c3ccccc3)CC2)cc1	Pf Dd2 inh 10µM
CCn1cc(-c2ccc(OC)cc2)cc1C(=O)O	none
O=C(NCc1ccco1)N1CCc2nc3cc(-c4ccccc4Cl)[nH]n3c(=O)c2C1	none
CCOc1ccc(NC(=O)COc2cccc(-c3nnc4n3CCCC4)c2)cc1	Pf Dd2 inh 2.8µM
Cc1ccc(C#N)c(N2CCN(C3CCCC3)C(CCO)C2)n1 (configuration not stated)	none
COc1cccc(NC(=O)Cn2c(C)ccc(NC(=O)Nc3ccc(C)cc3)c2=O)c1	none
COc1nccnc1NC1CCN(C(=O)Cc2cccs2)CC1	none
CC(=O)N1CCC(C(=O)NCc2cccnc2N(C)Cc2ccccc2)CC1	none
CCCCNC(=O)CC1N=C2c3ccccc3N=C(SCC(=O)NCc3ccccc3Cl)N2C1=O (configuration not stated)	Pf Dd2 inh 10µM
O=C(c1ccc(Cl)cc1)N1CC2(CCN(Cc3cccnc3)CC2)Cc2ccccc21	none
CC(C)CCNC(=O)c1cc(-c2ccc(Br)s2)nc2ccccc12	none
Cc1cnc(CC2CCCNC2)n1C(C)C (configuration not stated)	none
Cc1cnc(=O)[nH]c1SCC(=O)Nc1cc(C(F)(F)F)ccc1Cl	none
COCCNC(=O)C[C@@H]1C[C@H]2O[C@H](CNC3CCC3)[C@@H](O)[C@H]2O1	none
Cc1ccc2c(c1)c(Cn1cnc(-c3ccccc3)c1-c1cnc[nH]1)nn2C	none
COc1ccc(CNC(=O)C[C@@H]2CCNC[C@@H]2Cc2cc(CN3CCOCC3)on2)cc1	none
Cc1ccc(C)c(N2CCN(CCCNC(=O)Cn3ncc4c5ccccc5n(C)c4c3=O)CC2)c1	none
COC(=O)c1ccc2nc(C[C@@H]3C[C@@H](C(C)C)[C@H](CNCc4ccccc4O)C=C3C)[nH]c2c1	none
COc1cccc(CC(=O)Nc2ccc3c(c2)CN(Cc2ccccc2OC)C(=O)C(C)O3)c1 (configuration not stated)	none
COc1ccc(C(=O)N2[C@@H]3CC[C@H]2CC(NC(=O)c2cnc(C)cn2)C3)cc1F (some centres not stated)	none
O=C(c1ccncc1)N1CCCN(CCc2ccccc2)c2ccccc21	none
COc1ccc(NC(=O)/C=C\C(=O)N(c2ccc(C(C)C)cc2)C(C(=O)NCc2ccco2)c2ccc(C)cc2)cc1 (configuration not stated)	Pf Dd2 inh 10µM
COc1ccc(NC(=O)N2Cc3[nH]cnc3C[C@H]2c2nc(-c3ccncc3)no2)cc1	none
COc1ccc(C(=O)N2CCC3(CC2)NC(=O)N(c2ccccc2Cl)N3)cc1F	none
CCOc1ccc(C(=O)N[C@@H]2CN(S(C)(=O)=O)C[C@H]2CN(C)C)cc1	none
COC(=O)C1=C(C)N=C2SC=C(CC(=O)NCC3CCCO3)N2C1c1ccccc1C (configuration not stated)	none
COc1ccc(NC(=O)CCSc2nc(-c3ccc(OC)cc3)cc(C(F)(F)F)n2)cc1	none
CC(C)c1ccc(C(=O)N2CC(C(=O)NCCc3ccncc3)C3(CCOCC3)C2)cc1 (configuration not stated)	none
Cc1ncsc1CN1C(=O)CO[C@H](c2ccc(NC(=O)C3CCC3)cc2)[C@H]1CO	none
COc1ccccc1-c1nnc2n1C(C(=O)N1CCN(c3ncccn3)CC1)CC2 (configuration not stated)	none
COc1cccc(CNC[C@H]2O[C@H](Cc3cc(-c4ccccc4)on3)CC[C@@H]2O)c1	Pf Dd2 inh 2.5µM
CCc1cccc(NC(=O)c2ccc3c(c2)N(C)C2CCCCCN2C3=O)c1 (configuration not stated)	none
CC(=O)N1CC(CO)C2(CCN(Cc3c[nH]c4ccccc34)CC2)C1 (configuration not stated)	none
Cc1ccccc1C(=O)N1C[C@@H](F)C[C@H]1C(=O)N1CCCCC1	none
COCCc1nncn1C1CCN(C(=O)c2ccc(C)cc2)CC1	none
O=C(c1cccc2[nH]ccc12)N1CC[C@@H]2COCCN(Cc3cccnc3)[C@@H]2C1	none
CN(C)c1ccc(C(=O)N2CC[C@@H](CC(=O)O)[C@@H](CCN3CCN(c4ccc(F)cc4)CC3)C2)cc1	none
Cc1ccc(S(=O)(=O)c2nc(S(=O)(=O)c3ccc(C)cc3)c(NC(C)C)s2)cc1	none
CC(C)Oc1ccc(CNC(=O)Cn2c(-c3cccs3)cc3ccccc32)cc1	none
Cc1ccc(-n2ncc(C(=O)NCCc3ccccc3)c2C2CCN(C(=O)OC(C)(C)C)CC2)c(C)c1	Pf Dd2 inh 10µM
O=C(C1CC1)N1CC[C@H]2COC(=O)N2c2ccccc2C1	none
COc1ccc(N2CC(C(=O)N3CCC(C(=O)NCc4ccc(F)cc4)C3)NC2=O)cc1 (configuration not stated)	none
CCc1ccc(NC(=O)C2CCC(CNS(=O)(=O)c3ccc4c(c3)CC(C)N4C(C)=O)CC2)cc1 (configuration not stated)	Pf Dd2 inh 10µM
C=CCn1cc(CN2CCC(Oc3ccc4ccccc4c3)(C(=O)O)CC2)cn1	none
C[C@@H](NC(=O)C1CC1)c1c(-c2ccc(Cl)cc2)noc1C(=O)O	none
